Measurements published in PubChem BioAssay (NCATS).
Inconclusive results are not listed. Unmarked numbers belong to inactive results. Active and inactive are the calls of the source. Unless noted, calls come from the whole dose curve.

Assays:
[1] = Cell Viability - BJ (AID 421); conditions: BJ fibroblast viability, qHTS;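 note: potency is the fitted concentration of half-maximal effect; cells exposed to compound for 40 hours at 37 °C before readout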
Outline: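 Cytotoxicity in human BJ foreskin fibroblasts is scored as loss of cellular ATP after a 40-hour exposure, measured by luciferase luminescence. Controls are DMSO and 100 uM tamoxifen.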

[2] = Cell Viability - Jurkat (AID 426;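 active = dose-dependent loss of cell ATP signal giving a full or clear fitted curve, ranked by lower potency value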; note: potency is the fitted concentration of half-maximal effect); conditions: qHTS
Outline: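 Jurkat (clone E6-1, human T-cell leukemia) cells, 5000/well in complete medium, were exposed to compound for 40 hr at 37 °C. Viability was read as intracellular ATP by CellTiter-Glo luminescence; AC50 came from Hill fits of concentration-response data.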

[3] = Cell Viability - Hek293 (AID 427;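 active = compounds whose dose-response curve shows a full or clear partial loss of cell viability, called from curve shape rather than a numeric limit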;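 note: potency is the fitted concentration of half-maximal effect; cells exposed to compound for 40 hours at 37 °C before reading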); conditions: qHTS
Outline: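 qHTS, human embryonic kidney (adenovirus-transformed) cells; 40 hr cpd, 37 °C; CellTiter-Glo ATP luminescence. Norm: DMSO = 0, 100 uM tamoxifen = 100% inhibition. Hill-fit AC50.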

[4] = Cell Viability - HepG2 (AID 433); conditions: qHTS;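 note: potency is the fitted concentration of half-maximal effect; potency for ATP loss meaning cytotoxicity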
Outline: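 Read-out is luciferase-based quantitation of cellular ATP as a measure of viable HepG2 cells after 40 h treatment at 37 °C. Signal decrease is scaled between DMSO-only and 100 uM tamoxifen controls, with AC50 fitted by the Hill equation.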

[5] = Cell Viability - SK-N-SH (AID 435); conditions: SK-N-SH neuroblastoma cell viability qHTS;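 note: potency is the fitted concentration of half-maximal effect; compound exposure lasted 40 h at 37 °C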
Outline: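 Luminescent ATP signal served as the viability read-out after 40 hours of compound treatment of human neuroblastoma SK-N-SH cells. Concentration-response data, scaled between DMSO and 100 uM tamoxifen, gave AC50 values by standard Hill modeling.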

[6] = molecular target: Mitogen-activated protein kinase 10 (Mus musculus) (UniProt Q61831); test: JNK3 AlphaScreen Assay (AID 530; active = well fitted curve in either direction with a large enough effect, not every such curve was filed as active;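 note: kinase came from lysate of stimulated human HepG2 cells; signal reports phosphorylation of biotinylated GST-cJun 1-79 at Ser73 with 10 µM ATP; % is set by controls: 0 for no effect and ±100 for the full control effect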); conditions: JNK3 lysate, c-Jun phosphorylation; series mostly up to 57.1 µM
Outline: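 Room-temperature AlphaScreen kinase assay; pre-activated HepG2 lysate as JNK3 source, biotin-GST-cJun(1-79) substrate, 10 uM ATP, compound 15 min preincubation.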

[7] = Cell Viability - N2a (AID 540; active = well fitted curve in the direction sought with a large enough effect; an effect the other way counts as inactive or inconclusive;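 note: plate controls were DMSO alone for no effect and tamoxifen control for full effect; nearly all actives have a fitted effect of over 45% in size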); conditions: N2a mouse neuroblastoma cell viability; activity change, negative = cytotoxicity: at 92.2 µM (top of the series)
Outline: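 Mouse neuroblastoma N2a cells (1500/well) were preincubated 5 hr at 37 °C, then exposed to compounds for 40 hr at 37 °C in complete medium. Viability was read as intracellular ATP by CellTiter-Glo luminescence; AC50 from Hill fits.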

[8] = Cell Viability - NIH 3T3 (AID 541; active = well fitted curve in the direction sought with a large enough effect; an effect the other way counts as inactive or inconclusive; note: nearly all actives have a fitted effect of over 25% in size; note: potency is the fitted concentration of half-maximal effect;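 for activity change, negative = cytotoxicity: plate controls were DMSO alone for no effect and tamoxifen positive control for full effect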); conditions: NIH 3T3 cell viability, qHTS; activity change, negative = cytotoxicity: at 92.2 µM (top of the series)
Outline: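 NIH 3T3 mouse embryo fibroblasts (1000 cells/well) were plated in complete medium and treated with compound for 40 hr at 37 °C. Viability was read as intracellular ATP by CellTiter-Glo luminescence; AC50 values came from Hill-equation fits of concentration-response data.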

[9] = Cell Viability - HUV-EC-C (AID 542; active = well fitted curve in the direction sought with a large enough effect; an effect the other way counts as inactive or inconclusive; note: % is set by controls: 0 for no effect and ±100 for the full control effect; nearly all actives have a fitted effect of over 35% in size); conditions: HUV-EC-C endothelial cell viability, qHTS; series mostly up to 92.2 µM
Outline: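 HUV-EC-C normal human vascular endothelial cells, 1000 cells/well, pre-incubated 5 hr at 37 °C, then exposed to compounds for 40 hr at 37 °C in complete medium. Viability measured as intracellular ATP by CellTiter-Glo luminescence; AC50 from Hill fits.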

[10] = Cell Viability - MRC5 (AID 434); conditions: MRC5 lung fibroblast viability, qHTS;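 note: potency is the fitted concentration of half-maximal effect; potency reflects cytotoxicity seen as loss of intracellular ATP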
Outline: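 qHTS cytotoxicity in human lung fibroblast MRC5 cells; 40 hr treatment, 37 °C; cellular ATP by luciferase luminescence; DMSO = 0%, 100 uM tamoxifen = 100% inhibition; Hill-fit AC50.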

Row | Structure (SMILES) | Potency [1] [µM] | Potency [2] | Potency [3] [µM] | Potency [4] [µM] | Potency [5] [µM] | outcome [6] | activity change, negative = cytotoxicity [7] [%] | Potency [8] | Potency [9] | Potency [10] [µM]
1 | C/C=C(/C)C#N | > 92 | > 92 µM | > 92 | > 92 | > 92 | inactive | -3.64 | inactive | inactive | 
2 | Cc1ccc2ccccc2c1[N+](=O)[O-] | > 92 | > 92 µM | > 92 | > 92 | > 92 |  | -10.2 | inactive | inactive | 
3 | O=C1CCC(=O)O1 | > 92 | > 92 µM | > 92 | > 92 | > 92 | inactive | 2.23 | inactive | inactive | 
4 | CC(C)(C)OCC1CO1 (stereo not drawn) | > 92 | > 92 µM | > 92 | > 92 | > 92 | inactive | 3.76 | inactive | inactive | 
5 | O=[N+]([O-])c1ccc(CCO)cc1 | > 92 | > 92 µM | > 92 | > 92 | > 92 |  | -10.2 |  | inactive | > 92
6 | CC(=O)c1ccccc1[N+](=O)[O-] | > 92 | > 92 µM | > 92 | > 92 | > 92 |  | -16.5 | inactive | inactive | 
7 | O=Cc1ccc(Cl)cc1 | > 92 | > 92 µM | > 92 | > 92 | > 92 |  | -2.43 | inactive | inactive | > 92
8 | Cc1c(N)cccc1[N+](=O)[O-] | > 92 | > 92 µM | > 92 | > 92 | > 92 | inactive | 3.87 | inactive | inactive | 
9 | CCCCC(CC)COCC1CO1 (stereo not drawn) | > 92 | > 92 µM | > 92 | > 92 | > 92 | inactive | -13.9 | inactive | inactive | 
10 | CC(C)N=C=NC(C)C | > 92 | > 92 µM | > 92 | > 92 | > 92 | inactive | -6.55 | inactive | inactive | 
11 | Cc1cc(C)cc(N)c1 | > 92 | > 92 µM | > 92 | > 92 | > 92 |  | 0.732 | inactive | inactive | 
12 | CC(=O)Nc1ccccc1C | > 92 | > 92 µM | > 92 | > 92 | > 92 | inactive | 2.99 | inactive | inactive | 
13 | CC(=O)c1cc(C)oc1C | > 92 | > 92 µM | > 92 | > 92 | > 92 | inactive | -1.61 | inactive | inactive | 
14 | Nc1ccc(Cl)cc1[N+](=O)[O-] | > 92 | > 92 µM | > 92 | > 92 | > 92 | inactive | -24.6 | inactive | inactive | 
15 | CC(=C/C=C/C(C)=C/C=C/C=C(C)/C=C/C=C(C)/C=C/C(=O)O)/C=C/C(=O)O | > 92 | > 92 µM | > 92 | > 92 | > 92 | inactive | -0.984 | inactive | inactive | 
16 | CC(C)(c1cc(Br)c(OCC(Br)CBr)c(Br)c1)c1cc(Br)c(OCC(Br)CBr)c(Br)c1 (stereo not drawn) | > 92 | 46.9 µM (active) | > 92 | > 92 | > 92 | inactive | 5.75 | inactive | inactive | 
17 | O=C(O)c1c(Cl)cccc1Cl | > 92 | > 92 µM | > 92 | > 92 | > 92 | inactive | -6.78 | inactive | inactive | 
18 | CN(C)CCCNCCCN | > 92 | > 92 µM | > 92 | > 92 | > 92 | inactive | 1.31 | 12.6 µM (active) | inactive | 
